Test results published in PubChem BioAssay (EPA / NIEHS).
Inconclusive results are not listed. Calls of active or inactive are those of the source. Rule for the calls, unless noted: active = hit-call score of the fitted dose curve at least 0.9, where 1 is the maximum; inactive = score below 0.9.

Legend:
[1] = read-out: NAD(P)H dehydrogenase [quinone] 1 (NQO1), NQO1 (gene 1728); assay: LTEA_HepaRG_NQO1: Life Technologies and Expression Analysis (LTEA) Assay for NAD(P)H dehydrogenase [quinone] 1 (NQO1) using HepaRG (AID 2283526); conditions: mRNA level, 48 h; actives raise or lower the signal
In short: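 HepaRG, 48 h post-plating → serum-free induction medium → test chemical 48 h (duplicate, 100 uM top, half-log x8, 0.5% DMSO) → RNA isolation → qRT-PCR, ACTB/GAPDH/POLR2A normalization; bidirectional curve fit vs DMSO baseline.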

[2] = read-out: Nuclear factor erythroid 2-related factor 2 (Homo sapiens) (UniProt Q16236); assay: LTEA_HepaRG_NFE2L2: Life Technologies and Expression Analysis (LTEA) Assay for Nuclear factor erythroid 2-related factor 2 (NFE2L2) Transcription Factor using HepaRG (AID 2283527); conditions: mRNA level, 48 h; actives raise or lower the signal;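 note: TaqMan qRT-PCR transcript level normalised to ACTB GAPDH and POLR2A housekeeping genes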
In short: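 Differentiated human HepaRG cells in serum-free induction medium were exposed for 48 h to eight concentrations (top 100 uM, half-log dilutions, 0.5% DMSO), in duplicate. NFE2L2 mRNA was quantified by TaqMan qRT-PCR, normalized to ACTB, GAPDH and POLR2A, with bidirectional fitting versus DMSO.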

[3] = read-out: succinate dehydrogenase complex iron sulfur subunit B (SDHB), SDHB (gene 6390); assay: LTEA_HepaRG_SDHB: Life Technologies and Expression Analysis (LTEA) Assay for succinate dehydrogenase complex iron sulfur subunit B (SDHB) using HepaRG (AID 2283528); conditions: mRNA level, 48 h; actives raise or lower the signal
In short: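 A human HepaRG culture in serum-free induction medium received test chemicals for 48 h over an eight-point range capped at 100 uM. SDHB expression change was quantified by qRT-PCR.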

[4] = read-out: Signal transducer and activator of transcription 3 (Homo sapiens) (UniProt P40763); assay: LTEA_HepaRG_STAT3: Life Technologies and Expression Analysis (LTEA) Assay for Signal transducer and activator of transcription (STAT3) using HepaRG (AID 2283529); conditions: mRNA level, 48 h; actives raise or lower the signal
In short: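 Differentiated human HepaRG cells in serum-free induction medium were exposed in duplicate for 48 h to eight half-log concentrations up to 100 uM in 0.5% DMSO. STAT3 mRNA was quantified by TaqMan qRT-PCR, normalized to ACTB, GAPDH and POLR2A, and fitted bidirectionally against DMSO.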

[5] = read-out: solute carrier (SLCO1B1), SLCO1B1 (gene 10599); assay: LTEA_HepaRG_SLCO1B1: Life Technologies and Expression Analysis (LTEA) Assay for solute carrier (SLCO1B1) using HepaRG (AID 2283530); conditions: mRNA level, 48 h; actives raise or lower the signal
In short: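 Differentiated human HepaRG cells, plated 48 h, switched to serum-free induction medium and exposed in duplicate for 48 h to 8 half-log concentrations (top 100 uM) in 0.5% DMSO. SLCO1B1 mRNA by TaqMan qRT-PCR, normalized to ACTB/GAPDH/POLR2A.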

[6] = read-out: Transforming Growth Factor (TGFA), TGFA (gene 7039); assay: LTEA_HepaRG_TGFA: Life Technologies and Expression Analysis (LTEA) Assay for Transforming Growth Factor (TGFA) using HepaRG (AID 2283532); conditions: mRNA level, 48 h; actives raise or lower the signal
In short: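 Differentiated human HepaRG cells, plated 48 h then switched to serum-free induction medium, were exposed in duplicate for 48 h to 8-point half-log series from 100 uM in 0.5% DMSO. TGFA mRNA measured by qRT-PCR, normalized to ACTB/GAPDH/POLR2A, bidirectional fit versus DMSO.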

[7] = read-out: Transforming Growth Factor (TGFB1), TGFB1 (gene 7040); assay: LTEA_HepaRG_TGFB1: Life Technologies and Expression Analysis (LTEA) Assay for Transforming Growth Factor (TGFB1) Transporter using HepaRG (AID 2283533); conditions: mRNA level, 48 h; actives raise or lower the signal
In short: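 Differentiated human HepaRG cells in serum-free induction medium were exposed in duplicate for 48 h to eight concentrations (top 100 uM, half-log steps, 0.5% DMSO). TGFB1 mRNA was quantified by qRT-PCR, normalized to ACTB, GAPDH, POLR2A, and fitted bidirectionally against DMSO.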

TIMP1, TIMP1 (gene 7076) = assay: LTEA_HepaRG_TIMP1: Life Technologies and Expression Analysis (LTEA) Assay for TIMP1 using HepaRG (AID 2283534); conditions: mRNA level, 48 h; actives raise or lower the signal;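 note: TaqMan qRT-PCR signal normalized to ACTB GAPDH and POLR2A housekeeping genes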
In short: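 Differentiated human HepaRG cells in serum-free induction medium were exposed 48 h to chemicals (8 half-log concentrations, top 100 uM, 0.5% DMSO). TIMP1 mRNA was quantified by TaqMan qRT-PCR, normalized to ACTB/GAPDH/POLR2A; bidirectional fit versus DMSO.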

[8] = read-out: Tumor necrosis factor receptor 1 (TNFRSF1A), TNFRSF1A (gene 7132); assay: LTEA_HepaRG_TNFRSF1A: Life Technologies and Expression Analysis (LTEA) Assay for Tumor necrosis factor receptor 1 (TNFRSF1A) using HepaRG (AID 2283535); conditions: mRNA level, 48 h; actives raise or lower the signal
In short: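 Differentiated human HepaRG cells were exposed in duplicate for 48 h in serum-free induction medium to eight concentrations (top 100 uM, half-log steps, 0.5% DMSO). TNFRSF1A mRNA was quantified by qRT-PCR, normalized to ACTB, GAPDH and POLR2A, then fitted bidirectionally against DMSO.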

[9] = read-out: Thyroid Hormone Responsive (THRSP), THRSP (gene 7069); assay: LTEA_HepaRG_THRSP: Life Technologies and Expression Analysis (LTEA) Assay for Thyroid Hormone Responsive (THRSP) using HepaRG (AID 2283536); conditions: mRNA level, 48 h; actives raise or lower the signal
In short: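 Differentiated human HepaRG cells were exposed in duplicate for 48 h in serum-free induction medium to eight concentrations (top 100 uM, half-log steps, 0.5% DMSO). Expression was quantified by TaqMan qRT-PCR, normalized to ACTB, GAPDH and POLR2A, with bidirectional fitting against DMSO.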

[10] = read-out: Cellular tumor antigen p53 (Homo sapiens) (UniProt P04637); assay: LTEA_HepaRG_TP53: Life Technologies and Expression Analysis (LTEA) Assay for Tumor Protein P53 (TP53) using HepaRG (AID 2283537); conditions: mRNA level, 48 h; actives raise or lower the signal
In short: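 Gain or loss of TP53 mRNA signal is scored relative to 0.5% DMSO after 48 h chemical treatment of HepaRG liver cells, tested in duplicate at eight half-log concentrations up to 100 uM.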

[11] = read-out: UDP glucuronosyltransferase (UGT1A1), UGT1A1 (gene 54658); assay: LTEA_HepaRG_UGT1A1: Life Technologies and Expression Analysis (LTEA) Assay for UDP glucuronosyltransferase (UGT1A1) using HepaRG (AID 2283538); conditions: mRNA level, 48 h; actives raise or lower the signal
In short: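 Readout is UGT1A1 transcript level by qRT-PCR, normalized to three housekeeping genes, after 48 h chemical treatment of HepaRG cells. Concentrations ran from 100 uM down in half-log steps with 0.5% DMSO, and gain or loss relative to DMSO was fitted.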

[12] = read-out: UDP glucuronosyltransferase (UGT1A6), UGT1A6 (gene 54578); assay: LTEA_HepaRG_UGT1A6: Life Technologies and Expression Analysis (LTEA) Assay for UDP glucuronosyltransferase (UGT1A6) using HepaRG (AID 2283539); conditions: mRNA level, 48 h; actives raise or lower the signal
In short: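 Human HepaRG cells were dosed for 48 h in serum-free induction medium with 0.5% DMSO vehicle, eight-point half-log series from 100 uM, in duplicate. UGT1A6 mRNA was measured by qRT-PCR, normalized to ACTB, GAPDH, POLR2A, and fitted bidirectionally against DMSO.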

[13] = read-out: X-box binding protein 1 (XBP1), XBP1 (gene 7494); assay: LTEA_HepaRG_XBP1: Life Technologies and Expression Analysis (LTEA) Assay for X-box binding protein 1 (XBP1) using HepaRG (AID 2283540); conditions: mRNA level, 48 h; actives raise or lower the signal
In short: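 Differentiated human HepaRG cells in serum-free induction medium were exposed in duplicate for 48 h to eight half-log concentrations up to 100 uM in 0.5% DMSO. XBP1 mRNA was quantified by qRT-PCR, normalised to ACTB, GAPDH and POLR2A, with bidirectional fitting against DMSO.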

[14] = LTEA_HepaRG_LDH_cytotoxicity: Cytotoxicity Assessment in the Life Technologies and Expression Analysis (LTEA) Assay (AID 2283563; active = hit-call score of the fitted dose curve at least 0.9, where 1 is the maximum)
In short: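 Differentiated human HepaRG cells, plated 48 h beforehand, were switched to serum-free induction medium and exposed for 48 h to eight half-log concentrations (top 100 uM) in 0.5% DMSO. LDH was measured in spent medium; activity was fitted relative to DMSO vehicle.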

[15] = TOX21_p53_BLA_p2_viability: Viability Assessment in the Tox21 HCT-116 p53 Agonism Beta-lactamase Assay, Phase 2 (AID 2283591; active = hit-call score of the fitted dose curve at least 0.9, where 1 is the maximum;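 note: compound exposure lasted 16 h at 37 °C; actives lower the ATP signal meaning cytotoxicity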)
In short: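 HCT-116 p53-bla cells (4000/well) rested 5 h at 37C, then received compounds in DMSO (217-fold dilution) for 16 h at 37C, 5% CO2. After the CCF4 read, CellTiter-Glo was added; ATP luminescence was read after 30 min at room temperature.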

[16] = target: Cellular tumor antigen p53 (Homo sapiens) (UniProt P04637); assay: TOX21_p53_BLA_p2_ratio: Tox21 HCT-116 p53 Agonism Beta-lactamase Assay, Ratio, Phase 2 (AID 2283592; active = hit-call score of the fitted dose curve at least 0.9, where 1 is the maximum)
Sequence of Cellular tumor antigen p53 (Homo sapiens) (P04637 whole entry, looked up): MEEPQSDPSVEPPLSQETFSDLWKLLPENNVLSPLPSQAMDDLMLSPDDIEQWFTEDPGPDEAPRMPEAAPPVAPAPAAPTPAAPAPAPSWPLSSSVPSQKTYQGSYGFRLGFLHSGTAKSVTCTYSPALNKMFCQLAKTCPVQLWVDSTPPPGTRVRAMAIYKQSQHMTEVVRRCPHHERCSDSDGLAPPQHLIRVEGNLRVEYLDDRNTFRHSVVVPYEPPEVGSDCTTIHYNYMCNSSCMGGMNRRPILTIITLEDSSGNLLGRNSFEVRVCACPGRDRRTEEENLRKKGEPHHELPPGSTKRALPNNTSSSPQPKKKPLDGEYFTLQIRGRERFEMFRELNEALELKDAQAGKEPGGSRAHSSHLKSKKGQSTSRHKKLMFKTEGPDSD
In short: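 HCT116 cells carrying a p53-responsive beta-lactamase reporter were plated, incubated 5 h at 37C, then dosed with compounds in DMSO (217-fold dilution) for 16 h. CCF4-AM substrate was added for 2 h at room temperature; the 460/530 nm emission ratio gave gain-of-signal activity relative to DMSO.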

[17] = TOX21_p53_BLA_p3_viability: Viability Assessment in the Tox21 HCT-116 p53 Agonism Beta-lactamase Assay, Phase 3 (AID 2283593; active = hit-call score of the fitted dose curve at least 0.9, where 1 is the maximum;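 note: cells exposed to compound for 16 h before reading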)
In short: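 HCT-116 cells (4000/well) rested 5 h at 37C, then got DMSO compounds by pin tool (217-fold dilution) for 16 h at 37C, 5% CO2. After the bla read, CellTiter-Glo was added and luminescence read at 30 min, room temperature.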

Sequence of Nuclear factor erythroid 2-related factor 2 (Homo sapiens) (Q16236 whole entry, looked up): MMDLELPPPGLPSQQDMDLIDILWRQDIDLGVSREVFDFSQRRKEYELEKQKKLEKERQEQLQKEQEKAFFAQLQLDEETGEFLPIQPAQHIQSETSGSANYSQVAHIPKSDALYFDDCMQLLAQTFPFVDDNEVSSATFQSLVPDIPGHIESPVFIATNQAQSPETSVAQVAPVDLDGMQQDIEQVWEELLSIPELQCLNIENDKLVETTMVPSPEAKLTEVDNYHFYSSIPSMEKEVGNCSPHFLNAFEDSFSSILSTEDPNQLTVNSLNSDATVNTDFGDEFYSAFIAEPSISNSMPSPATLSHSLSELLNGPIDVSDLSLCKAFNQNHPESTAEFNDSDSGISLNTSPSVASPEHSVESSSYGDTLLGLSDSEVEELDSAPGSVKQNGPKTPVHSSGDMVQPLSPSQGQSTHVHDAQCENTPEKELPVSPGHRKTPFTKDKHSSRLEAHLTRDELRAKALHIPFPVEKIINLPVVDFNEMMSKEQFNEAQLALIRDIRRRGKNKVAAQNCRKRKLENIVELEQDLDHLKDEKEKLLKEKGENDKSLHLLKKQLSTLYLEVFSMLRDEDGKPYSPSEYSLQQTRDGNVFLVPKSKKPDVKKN
Sequence of Signal transducer and activator of transcription 3 (Homo sapiens) (P40763 whole entry, looked up): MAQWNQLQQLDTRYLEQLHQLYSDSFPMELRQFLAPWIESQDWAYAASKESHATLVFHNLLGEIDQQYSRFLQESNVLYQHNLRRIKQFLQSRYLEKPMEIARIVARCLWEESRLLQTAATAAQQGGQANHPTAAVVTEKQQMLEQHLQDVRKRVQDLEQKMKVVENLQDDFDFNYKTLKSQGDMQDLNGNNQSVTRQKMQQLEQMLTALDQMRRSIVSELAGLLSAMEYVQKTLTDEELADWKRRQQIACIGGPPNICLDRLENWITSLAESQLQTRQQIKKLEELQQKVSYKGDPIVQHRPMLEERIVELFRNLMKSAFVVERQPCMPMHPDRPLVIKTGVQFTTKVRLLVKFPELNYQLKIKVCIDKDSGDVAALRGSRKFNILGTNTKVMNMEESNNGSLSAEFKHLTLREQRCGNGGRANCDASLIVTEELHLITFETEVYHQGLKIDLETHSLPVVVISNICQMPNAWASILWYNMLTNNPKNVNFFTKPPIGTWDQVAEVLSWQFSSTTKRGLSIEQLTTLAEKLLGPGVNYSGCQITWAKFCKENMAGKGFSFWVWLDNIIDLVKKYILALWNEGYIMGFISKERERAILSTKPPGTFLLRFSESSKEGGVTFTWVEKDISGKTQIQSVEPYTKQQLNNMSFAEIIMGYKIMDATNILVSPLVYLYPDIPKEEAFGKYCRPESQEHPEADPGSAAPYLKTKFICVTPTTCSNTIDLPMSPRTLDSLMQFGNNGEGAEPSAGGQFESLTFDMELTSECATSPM

Compound: Nc1c(Cl)c(F)nc(OCC(=O)O)c1Cl
- outcome [1]: inactive
- outcome [2]: inactive
- outcome [3]: inactive
- outcome [4]: inactive
- outcome [5]: inactive
- outcome [6]: inactive
- outcome [7]: inactive
- outcome (TIMP1, TIMP1 (gene 7076)): inactive
- outcome [8]: inactive
- outcome [9]: inactive
- outcome [10]: inactive
- outcome [11]: inactive
- outcome [12]: inactive
- outcome [13]: inactive
- outcome [14]: inactive
- outcome [15]: inactive
- outcome [16]: inactive
- outcome [17]: inactive

Compound: COCc1cnc(C2=NC(C)(C(C)C)C(=O)N2)c(C(=O)O)c1 (stereo not given)
- outcome [1]: inactive
- outcome [2]: inactive
- outcome [3]: inactive
- outcome [4]: inactive
- outcome [5]: inactive
- outcome [6]: inactive
- outcome [7]: inactive
- outcome (TIMP1, TIMP1 (gene 7076)): inactive
- outcome [8]: inactive
- outcome [9]: inactive
- outcome [11]: inactive
- outcome [12]: inactive
- outcome [13]: inactive
- outcome [14]: inactive

Compound: Cc1cc(C)nc(Nc2ccccc2)n1
- outcome [1]: inactive
- outcome [2]: inactive
- outcome [3]: inactive
- outcome [4]: inactive
- outcome [5]: inactive
- outcome [6]: inactive
- outcome [7]: inactive
- outcome (TIMP1, TIMP1 (gene 7076)): inactive
- outcome [8]: inactive
- outcome [9]: inactive
- outcome [10]: inactive
- AC50 [11]: 68.6 µM (active)
- outcome [12]: inactive
- outcome [13]: inactive
- outcome [14]: inactive
- outcome [15]: inactive
- outcome [16]: inactive

Compound: COP(=O)(OC)O/C(C)=C/C(=O)N(C)C
- outcome [1]: inactive
- outcome [2]: inactive
- outcome [3]: inactive
- outcome [4]: inactive
- outcome [5]: inactive
- outcome [6]: inactive
- outcome [7]: inactive
- outcome (TIMP1, TIMP1 (gene 7076)): inactive
- outcome [8]: inactive
- outcome [9]: inactive
- outcome [10]: inactive
- outcome [11]: inactive
- outcome [12]: inactive
- outcome [13]: inactive
- outcome [14]: inactive
- outcome [15]: inactive
